# Experimental data taken from the supplement of paper PMC4466140.
# Target: ScBbc1
# Assay: SPOT peptide array binding signal intensity (averaged, normalized) (arbitrary units (background-subtracted, floor 0; scale differs between SH3 domains)); higher = stronger binding of the SH3 domain to the peptide
# How it was run: (§1)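 Four yeast species supplied the SH3 domains, which were expressed as GST fusions in E. coli BL21(DE3) and purified on glutathione Sepharose. Incubation with cellulose membranes carrying synthetic 15-mer peptides, cysteines exchanged for serines, ran overnight at 4°C at 10 μg/ml in TBS-based blocking buffer. Binding signal is reported as normalized, background-subtracted spot intensity averaged over replicates, in arbitrary units not shared between domains.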
row,Binder,SPOT peptide array binding signal intensity
1,MFLISPPASPPPEFD,≤ 0

# Target: ScBem1-D1
# Assay: as above
# How it was run: as §1
row,Binder,SPOT peptide array binding signal intensity
1,MFLISPPASPPPEFD,≤ 0

# Target: ScBzz1-D1
# Assay: as above
# How it was run: as §1
row,Binder,SPOT peptide array binding signal intensity
1,MFLISPPASPPPEFD,7

# Target: ScBzz1-D2
# Assay: as above
# How it was run: as §1
row,Binder,SPOT peptide array binding signal intensity
1,MFLISPPASPPPEFD,2

# Target: ScCyk3
# Assay: as above
# How it was run: as §1
row,Binder,SPOT peptide array binding signal intensity
1,MFLISPPASPPPEFD,2

# Target: ScFus1
# Assay: as above
# How it was run: as §1
row,Binder,SPOT peptide array binding signal intensity
1,MFLISPPASPPPEFD,7

# Target: ScHof1
# Assay: as above
# How it was run: as §1
row,Binder,SPOT peptide array binding signal intensity
1,MFLISPPASPPPEFD,≤ 0

# Target: ScHse1
# Assay: as above
# How it was run: as §1
row,Binder,SPOT peptide array binding signal intensity
1,MFLISPPASPPPEFD,≤ 0

# Target: ScLsb1
# Assay: as above
# How it was run: as §1
row,Binder,SPOT peptide array binding signal intensity
1,MFLISPPASPPPEFD,≤ 0

# Target: ScLsb2
# Assay: as above
# How it was run: as §1
row,Binder,SPOT peptide array binding signal intensity
1,MFLISPPASPPPEFD,≤ 0

# Target: ScLsb3
# Assay: as above
# How it was run: as §1
row,Binder,SPOT peptide array binding signal intensity
1,MFLISPPASPPPEFD,≤ 0

# Target: ScLsb4
# Assay: as above
# How it was run: as §1
row,Binder,SPOT peptide array binding signal intensity
1,MFLISPPASPPPEFD,≤ 0

# Target: ScMyo3
# Assay: as above
# How it was run: as §1
row,Binder,SPOT peptide array binding signal intensity
1,MFLISPPASPPPEFD,735

# Target: ScMyo5
# Assay: as above
# How it was run: as §1
row,Binder,SPOT peptide array binding signal intensity
1,MFLISPPASPPPEFD,650

# Target: ScNbp2
# Assay: as above
# How it was run: as §1
row,Binder,SPOT peptide array binding signal intensity
1,MFLISPPASPPPEFD,20

# Target: ScPex13
# Assay: as above
# How it was run: as §1
row,Binder,SPOT peptide array binding signal intensity
1,MFLISPPASPPPEFD,≤ 0

# Target: ScRvs167
# Assay: as above
# How it was run: as §1
row,Binder,SPOT peptide array binding signal intensity
1,MFLISPPASPPPEFD,≤ 0

# Target: ScSho1
# Assay: as above
# How it was run: as §1
row,Binder,SPOT peptide array binding signal intensity
1,MFLISPPASPPPEFD,≤ 0

# Target: ScSla1-D1-D2
# Assay: as above
# How it was run: as §1
row,Binder,SPOT peptide array binding signal intensity
1,MFLISPPASPPPEFD,≤ 0

# Target: ScSla1-D3
# Assay: as above
# How it was run: as §1
row,Binder,SPOT peptide array binding signal intensity
1,MFLISPPASPPPEFD,7.25

# Target: SpAbp1-D1
# Assay: as above
# How it was run: as §1
row,Binder,SPOT peptide array binding signal intensity
1,MFLISPPASPPPEFD,≤ 0

# Target: SpBbc1
# Assay: as above
# How it was run: as §1
row,Binder,SPOT peptide array binding signal intensity
1,MFLISPPASPPPEFD,0.5

# Target: SpBzz1-D1
# Assay: as above
# How it was run: as §1
row,Binder,SPOT peptide array binding signal intensity
1,MFLISPPASPPPEFD,33.5

# Target: SpBzz1-D2
# Assay: as above
# How it was run: as §1
row,Binder,SPOT peptide array binding signal intensity
1,MFLISPPASPPPEFD,≤ 0

# Target: SpCyk3
# Assay: as above
# How it was run: as §1
row,Binder,SPOT peptide array binding signal intensity
1,MFLISPPASPPPEFD,4

# Target: SpHof1
# Assay: as above
# How it was run: as §1
row,Binder,SPOT peptide array binding signal intensity
1,MFLISPPASPPPEFD,7.5

# Target: SpHof1-2
# Assay: as above
# How it was run: as §1
row,Binder,SPOT peptide array binding signal intensity
1,MFLISPPASPPPEFD,8.25

# Target: SpHof1-3
# Assay: as above
# How it was run: as §1
row,Binder,SPOT peptide array binding signal intensity
1,MFLISPPASPPPEFD,≤ 0

# Target: SpHse1
# Assay: as above
# How it was run: as §1
row,Binder,SPOT peptide array binding signal intensity
1,MFLISPPASPPPEFD,103

# Target: SpLsb1
# Assay: as above
# How it was run: as §1
row,Binder,SPOT peptide array binding signal intensity
1,MFLISPPASPPPEFD,≤ 0

# Target: SpLsb4
# Assay: as above
# How it was run: as §1
row,Binder,SPOT peptide array binding signal intensity
1,MFLISPPASPPPEFD,49

# Target: SpMyo1
# Assay: as above
# How it was run: as §1
row,Binder,SPOT peptide array binding signal intensity
1,MFLISPPASPPPEFD,1430

# Target: SpNbp2
# Assay: as above
# How it was run: as §1
row,Binder,SPOT peptide array binding signal intensity
1,MFLISPPASPPPEFD,9

# Target: SpPex13
# Assay: as above
# How it was run: as §1
row,Binder,SPOT peptide array binding signal intensity
1,MFLISPPASPPPEFD,2.5

# Target: SpRvs167
# Assay: as above
# How it was run: as §1
row,Binder,SPOT peptide array binding signal intensity
1,MFLISPPASPPPEFD,≤ 0

# Target: SpSla1-D1-D2
# Assay: as above
# How it was run: as §1
row,Binder,SPOT peptide array binding signal intensity
1,MFLISPPASPPPEFD,≤ 0

# Target: SpSla1-D3
# Assay: as above
# How it was run: as §1
row,Binder,SPOT peptide array binding signal intensity
1,MFLISPPASPPPEFD,≤ 0
